TDP1 cell noCPT: qHTS for Inhibitors of human tyrosyl-DNA phosphodiesterase 1 (TDP1): qHTS in cells in absence of CPT | DT40 Tdp1-/- hTDP1 cells, no CPT, ATP luminescence, 48 h | Potency, µM (top dose mostly 46.2 µM), actives largely listed as inhibitors | 420,000 compounds, 15% hits; also: nearly all actives have a fitted effect of over 55% in size
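Growth of hTDP1-complemented DT40 Tdp1-knockout cells is measured by ATP luminescence after at least 48 hr compound exposure at 37 °C, with DMSO substituting for the 20 nM CPT used in the parallel screen.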
DT40 TDP1 CPT: qHTS for Inhibitors of human tyrosyl-DNA phosphodiesterase 1 (TDP1): qHTS in cells in presence of CPT. chicken DT40 Tdp1-/-;hTDP1 cells + 20 nM CPT, ATP luminescence, 48 h. Potency, µM (highest dose often 46.2 µM), usual class: inhibitors. 420,000 compounds, 12% hits; also: nearly all actives have a fitted effect of over 55% in size
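Chicken DT40 Tdp1-/- cells stably complemented with human TDP1 were seeded at 400 cells/well in medium containing 20 nM camptothecin, exposed to pin-transferred compounds, and grown at 37 °C for at least 48 hr. Viability was read as ATP luminescence.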
KB-3-1 tox: qHTS assay for MDR1-selective chemotherapeutics: Primary screen using the parental adenocarcinoma cell KB-3-1; KB-3-1 viability, CellTiter-Glo ATP luminescence, 72 h; Potency, µM (titrated, usually from 46.1 µM), hits mostly cytotoxic; 400,000 compounds, 1.4% hits; also: nearly all actives have a fitted effect of over 60% in size
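Viability of parental KB-3-1 cells, measured by CellTiter-Glo luminescence, followed a 72 h incubation at 37 °C with pinned compounds in phenol-red-free DMEM containing 10% FBS.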
KB-V1 MDR tox: qHTS assay for MDR1-selective chemotherapeutics: Primary screen using the drug-selected MDR subline cells KB-V1. KB-V1 MDR cells viability, CellTiter-Glo, 72 h. Potency, µM (titrated, usually from 46.1 µM), most hits filed as cytotoxic. 400,000 compounds, 3.4% hits. AID 1347076, 2019; also: nearly all actives have a fitted effect of over 60% in size
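Luminescent ATP read-out (CellTiter-Glo, 10 min) measures survival of drug-selected KB-V1 MDR cells after 72 h, 37 degrees C compound exposure. Medium: phenol-red-free DMEM, 10% FBS. Values from fitted concentration-response curves.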
HT1080 IDH1KD tx: qHTS for induction of synthetic lethality in tumor cells producing 2HG: qHTS for the HT-1080-IDH1KD cell line; HT-1080 IDH1 knockdown viability, ATP luminescence, 48 h; Potency, µM (highest dose often 46.1 µM), hits mostly cytotoxic; 360,000 compounds, 2% hits
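Using the IDH1-knockdown HT-1080 line run in the same batch and compound series as the NT line, viability after 48 h at 37 °C was determined by CellTiter-Glo luminescence and expressed as % activity.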
HT1080-NT tox: qHTS for induction of synthetic lethality in tumor cells producing 2HG: qHTS for the HT-1080-NT fibrosarcoma cell line; Potency, µM (titrated, usually from 46.1 µM), most hits filed as cytotoxic; AID 686970, 2013; 360,000 compounds, 1.6% hits; HT-1080-NT fibrosarcoma viability, CellTiter-Glo ATP luminescence, 48 h;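 also: NT is the 2HG producing partner of a matched IDH1 knockdown line; nearly all actives have a fitted effect of over 55% in size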
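Fibrosarcoma NT cells, 750 per well in 5% FBS RPMI, were exposed to compound for 48 hours. Viability: CellTiter-Glo luminescence.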
Of the large screens only hits and unclear results are named; the others gave an inactive call; ! = a repeat was not active. Most compounds without a hit are left out; they make up all but 19% or so of the library. Calls follow the shape of the dose curve; as a rule, active = well fitted curve in the direction sought with a large enough effect; inconclusive = small, poorly fitted or top-dose-only effect, or another doubt; inactive = no such curve, though single readings can be large; an effect the other way counts as inactive or inconclusive.

Cn1cc(CNCCCn2ncc3ccccc32)c(-c2ccccc2F)n1	TDP1 cell noCPT inconclusive, DT40 TDP1 CPT inconclusive, KB-V1 MDR tox inconclusive
Cc1ccc(/C=N/NC(=O)c2ccncc2)s1	TDP1 cell noCPT 14.6µM, DT40 TDP1 CPT 6.51µM
Cc1ccc(S(=O)(=O)NN2C(=O)/C(=C\c3ccc(Cl)cc3)SC2=S)cc1	none
OCc1ccccc1-c1ccc2nncn2c1	HT1080-NT tox inconclusive
O=C(CCC(=O)c1cccs1)NCc1ccc(Cl)cc1	none
Cn1c2c(c(=O)n(C)c1=O)C(c1ccc(Br)cc1)Nc1ccccc1O2 (stereo not drawn)	TDP1 cell noCPT inconclusive, KB-3-1 tox inconclusive, KB-V1 MDR tox inconclusive
O=C(Nc1ccccc1)OCCN1CCN(Cc2ccccc2)CCC1=O	none
CN(C(=O)Cn1nc(C(=O)O)c2ccccc2c1=O)C1(C#N)CCCCC1	none
CCc1nc2ccc(C(=O)N(C)CCCN(C)C)cn2c1N(C)Cc1cc2ccccc2s1	TDP1 cell noCPT 21µM, DT40 TDP1 CPT inconclusive, HT1080 IDH1KD tx 16µM, HT1080-NT tox 18µM
COc1ccc(C(C)(O)c2nc(-c3ccc(F)cc3OC)cs2)cc1 (stereo not drawn)	TDP1 cell noCPT 10µM, DT40 TDP1 CPT 8.2µM, KB-3-1 tox inconclusive, KB-V1 MDR tox inconclusive, HT1080 IDH1KD tx inconclusive
CC(=C/c1ccccc1)/C=N/n1cnnc1	none
CN1CCc2c(sc3nc(SCC(=O)N4CCOCC4)nc(N)c23)C1	TDP1 cell noCPT 18µM, DT40 TDP1 CPT 23µM
CC(=O)NCCC(=O)N(Cc1ccccc1)c1nc2c(C)cccc2s1	HT1080 IDH1KD tx inconclusive
C/C(=N\NC(=O)c1cc(Cl)ccc1O)c1ccc(Br)s1	TDP1 cell noCPT inconclusive, DT40 TDP1 CPT inconclusive, KB-3-1 tox inconclusive, KB-V1 MDR tox 21µM, HT1080 IDH1KD tx inconclusive
Cc1cc(C)nc(SCC(=O)N/N=C/c2cccc([N+](=O)[O-])c2)n1	TDP1 cell noCPT 23µM, DT40 TDP1 CPT 18µM
CN(/C(=N\S(=O)(=O)c1ccccc1)c1ccccc1)c1ccc(O)cc1	TDP1 cell noCPT inconclusive, DT40 TDP1 CPT inconclusive
CCCN(CCC)S(=O)(=O)c1ccc(C(=O)N2CCC(=O)c3ccccc32)cc1	TDP1 cell noCPT 23µM, DT40 TDP1 CPT inconclusive
COc1ccc(-c2cn(Cc3cccc(OC)c3)nn2)cc1	TDP1 cell noCPT 11µM!, DT40 TDP1 CPT 13µM!, KB-3-1 tox inconclusive, KB-V1 MDR tox 10µM!
COc1ccc(CCNC(=O)C2CCCN(S(=O)(=O)c3ccc(F)cc3)C2)cc1 (stereo not drawn)	TDP1 cell noCPT 16µM, DT40 TDP1 CPT inconclusive, KB-V1 MDR tox inconclusive
COc1ccccc1OCCNC(=O)c1ccc(C)c(S(=O)(=O)N2CCOCC2)c1	TDP1 cell noCPT inconclusive, DT40 TDP1 CPT inconclusive
COc1ccc(-c2nc3scc(CCNC(=O)c4cccc(Br)c4)n3n2)cc1	TDP1 cell noCPT 26µM, DT40 TDP1 CPT inconclusive (no result: HT1080 IDH1KD tx, HT1080-NT tox)
C[C@@H]([C@H](O)c1ccccc1)N(C)C(=S)Nc1ccccc1	none
CCC(C)NC(=O)C1c2ccccc2C(=O)N(c2ccc(OC)cc2)C1c1ccc(OC)cc1 (stereo not drawn)	TDP1 cell noCPT 21µM, DT40 TDP1 CPT inconclusive
O=C(c1cccc(N2C(=O)C3C4C=CC(C4)C3C2=O)c1)N1CCN(c2ccccc2F)CC1 (stereo not drawn)	none
CCC(C)N=C1CC(C)(C)CC(=O)/C1=C(/O)Cc1ccccc1 (stereo not drawn)	TDP1 cell noCPT inconclusive, DT40 TDP1 CPT inconclusive
c1ccc2c(CCNc3ncnc4nc[nH]c34)c[nH]c2c1	TDP1 cell noCPT 12µM, DT40 TDP1 CPT 6.5µM, KB-3-1 tox inconclusive, HT1080 IDH1KD tx inconclusive
O=C(COC(=O)c1cccc(O)c1)Nc1ccc(OC(F)F)cc1	none
CCOC(=O)C1CCCN(S(=O)(=O)c2ccc(NC(C)=O)cc2)C1 (stereo not drawn)	none
Cc1cccc(NC(=O)CSc2nc3ccc(NC(=O)c4ccco4)cc3s2)c1	TDP1 cell noCPT 2.6µM, DT40 TDP1 CPT 10µM (no result: HT1080 IDH1KD tx, HT1080-NT tox)
CC(C)c1ccccc1OCCNC(=O)c1cccnc1	TDP1 cell noCPT 21µM, DT40 TDP1 CPT 18µM
COC(=O)c1ccccc1NC(=O)C1CC=CCC1C(=O)O (stereo not drawn)	TDP1 cell noCPT inconclusive
Cc1ccc(NC(=O)c2nnn(Cc3cccc(C(F)(F)F)c3)c2N)c(C)c1	TDP1 cell noCPT inconclusive, DT40 TDP1 CPT inconclusive (no result: HT1080 IDH1KD tx, HT1080-NT tox)
CCOC(=O)c1c(C)oc2nc(C)nc(NCc3ccc(C)cc3)c12	TDP1 cell noCPT inconclusive (no result: HT1080 IDH1KD tx, HT1080-NT tox)
Cc1onc(-c2ccccc2)c1C(=O)NNC(=S)NC(=O)c1ccc2c(c1)OCO2	TDP1 cell noCPT 1.64µM, KB-V1 MDR tox inconclusive, HT1080 IDH1KD tx inconclusive, HT1080-NT tox inconclusive
N#Cc1cccc(C(c2nnnn2CCc2ccccc2)N2CCN(C3CCCCC3)CC2)c1 (stereo not drawn)	TDP1 cell noCPT 18µM, DT40 TDP1 CPT inconclusive, KB-V1 MDR tox inconclusive
CC[C@]12CCCN3CCc4c(n(c5ccccc45)C(=O)C1)[C@@H]32	TDP1 cell noCPT 6.5µM, KB-3-1 tox inconclusive, KB-V1 MDR tox 4.1µM, HT1080-NT tox inconclusive

High-throughput results as filed in PubChem BioAssay.
